Laboratory results from PMC4081100, “A DNA-binding-site landscape and regulatory network analysis for NAC transcription factors in Arabidopsis thaliana”.

How the values were obtained:
Experiment in all cases: universal protein binding microarray (PBM); transcription factors of Arabidopsis thaliana; high values mean tight binding
Conditions in all cases: protein: recombinant; tags: GST; chain copies: 2; dsDNA, one strand shown
GST-ANAC092(1-176) = biological target: T1, GST-ANAC092(1-176) (Arabidopsis thaliana, UniProt Q9FKA0 1-176)
T1 sequence: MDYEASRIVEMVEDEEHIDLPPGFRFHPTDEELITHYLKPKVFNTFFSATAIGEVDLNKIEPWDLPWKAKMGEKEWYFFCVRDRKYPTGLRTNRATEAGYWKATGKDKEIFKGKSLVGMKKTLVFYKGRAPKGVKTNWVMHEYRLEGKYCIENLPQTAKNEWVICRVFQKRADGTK
In short: (§1)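 Binding is expressed as the normalised enrichment score (E-score). Proteins carrying a GST tag, whether NAC-domain, full-length or DNA-binding-domain forms, were induced in cells, and zinc acetate was added for zinc-finger proteins. After purification on glutathione–Sepharose 4B and quantification by A280 or anti-GST western blot, each was applied in duplicate at 200 to 500 nM final to custom all-10-mer Agilent 4 × 180K arrays made double-stranded by primer extension. Gapped and ungapped 8-mers were scored.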

GST-ANAC019 NAC domain = biological target: T2, GST-ANAC019 NAC domain (Arabidopsis thaliana, UniProt Q9C932 14-162)
T2 sequence: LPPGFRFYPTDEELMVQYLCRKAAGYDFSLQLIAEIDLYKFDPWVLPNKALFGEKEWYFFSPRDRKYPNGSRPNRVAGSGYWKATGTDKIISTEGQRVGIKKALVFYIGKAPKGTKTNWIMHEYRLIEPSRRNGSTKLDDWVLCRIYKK
In short: as §1

GST-ANAC055(1-171) = biological target: T3, GST-ANAC055(1-171) (Arabidopsis thaliana, UniProt Q9LDY8 1-171)
T3 sequence: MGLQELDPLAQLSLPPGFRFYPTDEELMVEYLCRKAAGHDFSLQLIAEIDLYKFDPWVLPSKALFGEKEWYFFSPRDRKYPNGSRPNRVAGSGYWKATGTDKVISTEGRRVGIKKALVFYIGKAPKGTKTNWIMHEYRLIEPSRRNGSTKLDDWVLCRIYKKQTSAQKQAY
In short: as §1

GST-ATAF1 NAC domain = biological target: T4, GST-ATAF1 NAC domain (Arabidopsis thaliana, UniProt Q39013 7-158)
T4 sequence: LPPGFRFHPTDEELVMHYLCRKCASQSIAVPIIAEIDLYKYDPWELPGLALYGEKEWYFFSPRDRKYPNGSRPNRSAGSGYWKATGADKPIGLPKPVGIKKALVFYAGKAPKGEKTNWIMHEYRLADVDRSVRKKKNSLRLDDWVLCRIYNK
In short: as §1

[1] = biological target: T5, GST-ANAC092(1-285) full length (Arabidopsis thaliana, UniProt Q9FKA0 1-285)
T5 sequence: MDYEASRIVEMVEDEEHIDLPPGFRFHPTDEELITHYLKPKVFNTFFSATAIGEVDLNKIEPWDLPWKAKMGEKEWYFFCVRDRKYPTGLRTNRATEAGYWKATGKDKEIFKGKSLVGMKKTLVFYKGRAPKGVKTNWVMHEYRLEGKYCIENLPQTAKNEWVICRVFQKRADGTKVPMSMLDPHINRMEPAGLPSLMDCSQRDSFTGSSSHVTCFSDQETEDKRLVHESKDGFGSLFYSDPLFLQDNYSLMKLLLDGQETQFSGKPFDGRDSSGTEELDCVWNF
In short: as §1

GST-NAP(1-166) = biological target: T6, GST-NAP(1-166) (Arabidopsis thaliana, UniProt O49255 1-166)
T6 sequence: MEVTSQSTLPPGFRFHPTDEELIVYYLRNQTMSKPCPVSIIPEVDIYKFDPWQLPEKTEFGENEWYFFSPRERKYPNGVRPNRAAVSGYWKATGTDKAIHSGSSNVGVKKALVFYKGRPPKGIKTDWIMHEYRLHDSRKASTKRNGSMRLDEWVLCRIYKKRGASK
In short: as §1

GST-NST2(1-184) = biological target: T7, GST-NST2(1-184) (Arabidopsis thaliana, UniProt Q9M274 1-184)
T7 sequence: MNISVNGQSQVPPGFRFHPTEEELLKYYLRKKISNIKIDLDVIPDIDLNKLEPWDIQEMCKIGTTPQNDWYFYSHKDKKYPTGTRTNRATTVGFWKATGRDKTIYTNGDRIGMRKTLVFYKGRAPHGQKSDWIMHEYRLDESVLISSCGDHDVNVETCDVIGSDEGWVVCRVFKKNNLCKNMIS
In short: as §1

GST-SND1(1-203) = biological target: T8, GST-SND1(1-203) (Arabidopsis thaliana, UniProt Q9LPI7 1-203)
T8 sequence: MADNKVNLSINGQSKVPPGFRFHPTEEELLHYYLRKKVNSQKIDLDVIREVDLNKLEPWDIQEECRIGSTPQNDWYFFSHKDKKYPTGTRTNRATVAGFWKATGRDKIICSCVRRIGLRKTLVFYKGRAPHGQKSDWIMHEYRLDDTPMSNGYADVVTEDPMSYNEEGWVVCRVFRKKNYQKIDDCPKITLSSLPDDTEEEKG
In short: as §1

GST-VND3 NAC domain = biological target: T9, GST-VND3 NAC domain (Arabidopsis thaliana, UniProt Q9FH59 12-162)
T9 sequence: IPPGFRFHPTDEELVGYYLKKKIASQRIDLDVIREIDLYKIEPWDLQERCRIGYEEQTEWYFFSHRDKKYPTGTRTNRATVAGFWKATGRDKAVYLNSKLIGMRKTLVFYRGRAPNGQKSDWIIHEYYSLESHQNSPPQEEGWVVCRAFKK
In short: as §1

GST-VND7 NAC domain = biological target: T10, GST-VND7 NAC domain (Arabidopsis thaliana, UniProt Q9C8W9 9-158)
T10 sequence: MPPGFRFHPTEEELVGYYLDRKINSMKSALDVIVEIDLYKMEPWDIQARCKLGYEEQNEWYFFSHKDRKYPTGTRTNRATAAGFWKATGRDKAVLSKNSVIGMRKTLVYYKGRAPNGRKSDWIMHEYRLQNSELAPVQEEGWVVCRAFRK
In short: as §1

Sequence | binding signal (GST-ANAC092(1-176)) | binding signal (GST-ANAC019 NAC domain) | binding signal (GST-ANAC055(1-171)) | binding signal (GST-ATAF1 NAC domain) | binding signal [1] | binding signal (GST-NAP(1-166)) | binding signal (GST-NST2(1-184)) | binding signal (GST-SND1(1-203)) | binding signal (GST-VND3 NAC domain) | binding signal (GST-VND7 NAC domain)
AGTTACGC | 0.273 E-score | 0.134 E-score | 0.0766 E-score | 0.124 E-score | 0.275 E-score | 0.115 E-score | 0.245 E-score | 0.412 E-score | 0.103 E-score | 0.0942 E-score
AACACGCA | 0.469 E-score | 0.415 E-score | 0.345 E-score | 0.315 E-score | 0.477 E-score | 0.386 E-score | 0.263 E-score | 0.335 E-score | 0.346 E-score | 0.34 E-score
ACACGCAT | 0.462 E-score | 0.346 E-score | 0.335 E-score | 0.292 E-score | 0.468 E-score | 0.332 E-score | 0.242 E-score | 0.295 E-score | 0.351 E-score | 0.33 E-score
GCGTGTAC | 0.403 E-score | 0.19 E-score | 0.196 E-score | 0.19 E-score | 0.434 E-score | 0.261 E-score | 0.195 E-score | 0.191 E-score | 0.197 E-score | 0.193 E-score
ACGTTAAC | 0.421 E-score | 0.257 E-score | 0.228 E-score | 0.227 E-score | 0.438 E-score | 0.218 E-score | 0.27 E-score | 0.412 E-score | 0.209 E-score | 0.207 E-score
AACGTACG | 0.297 E-score | 0.122 E-score | 0.207 E-score | 0.326 E-score | 0.403 E-score | 0.212 E-score | 0.184 E-score | 0.326 E-score | 0.308 E-score | 0.209 E-score
AAGCGTGT | 0.421 E-score | 0.242 E-score | 0.167 E-score | 0.207 E-score | 0.44 E-score | 0.133 E-score | 0.192 E-score | 0.186 E-score | 0.126 E-score | 0.213 E-score
GCGTACGC | 0.402 E-score | 0.287 E-score | 0.265 E-score | 0.16 E-score | 0.418 E-score | 0.226 E-score | 0.251 E-score | 0.288 E-score | 0.0861 E-score | 0.346 E-score
ACGCCAAC | 0.404 E-score | 0.116 E-score | 0.175 E-score | 0.159 E-score | 0.436 E-score | 0.0544 E-score | 0.227 E-score | 0.379 E-score | 0.0688 E-score | 0.118 E-score
ACGTCACC | 0.452 E-score | 0.308 E-score | 0.32 E-score | 0.311 E-score | 0.463 E-score | 0.356 E-score | 0.237 E-score | 0.408 E-score | 0.239 E-score | 0.28 E-score
ACGCAATC | 0.48 E-score | 0.285 E-score | 0.343 E-score | 0.298 E-score | 0.485 E-score | 0.386 E-score | 0.384 E-score | 0.474 E-score | 0.355 E-score | 0.38 E-score
ACACGCCA | 0.487 E-score | 0.382 E-score | 0.298 E-score | 0.227 E-score | 0.492 E-score | 0.294 E-score | 0.313 E-score | 0.379 E-score | 0.22 E-score | 0.257 E-score
ACGGAACA | 0.224 E-score | 0.418 E-score | 0.418 E-score | 0.304 E-score | 0.289 E-score | 0.336 E-score | 0.166 E-score | 0.217 E-score | 0.352 E-score | 0.409 E-score
CTACACGC | 0.361 E-score | 0.11 E-score | 0.0947 E-score | 0.186 E-score | 0.425 E-score | 0.192 E-score | 0.235 E-score | 0.307 E-score | 0.147 E-score | 0.0812 E-score
ACGTGTAC | 0.328 E-score | 0.309 E-score | 0.286 E-score | 0.279 E-score | 0.413 E-score | 0.278 E-score | 0.201 E-score | 0.204 E-score | 0.267 E-score | 0.206 E-score
